Only some compounds are listed: those with a hit (about 3.9% of all), similar ones and a draw of the others.
HIF act: HIF pathway transcriptional activation; U2OS HRE-luciferase reporter, luminescence; normalized: DMSO 0%, desferrioxamine 100%; activation, % at 7.5 µM (by protocol); actives 0.32% (n = 300,000);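 active = mean activation of at least 10% of the iron chelator positive control signal, with at least half of replicates also reaching 10%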
HGIII-sPLA2 inh: Inhibits HGIII-sPLA2 liposome hydrolysis, primary screen. QFRET BODIPY PC-A2 liposome hydrolysis, fluorescence. inhibition, % at 12.2 µM. actives 0.56% (n = 370,000). AID 743126;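 active = inhibition above mean plus 3 SD of compounds lying within the high and low control bounds, cut at about 19% in these data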
Target sequence (Q9NZ20 whole entry, looked up): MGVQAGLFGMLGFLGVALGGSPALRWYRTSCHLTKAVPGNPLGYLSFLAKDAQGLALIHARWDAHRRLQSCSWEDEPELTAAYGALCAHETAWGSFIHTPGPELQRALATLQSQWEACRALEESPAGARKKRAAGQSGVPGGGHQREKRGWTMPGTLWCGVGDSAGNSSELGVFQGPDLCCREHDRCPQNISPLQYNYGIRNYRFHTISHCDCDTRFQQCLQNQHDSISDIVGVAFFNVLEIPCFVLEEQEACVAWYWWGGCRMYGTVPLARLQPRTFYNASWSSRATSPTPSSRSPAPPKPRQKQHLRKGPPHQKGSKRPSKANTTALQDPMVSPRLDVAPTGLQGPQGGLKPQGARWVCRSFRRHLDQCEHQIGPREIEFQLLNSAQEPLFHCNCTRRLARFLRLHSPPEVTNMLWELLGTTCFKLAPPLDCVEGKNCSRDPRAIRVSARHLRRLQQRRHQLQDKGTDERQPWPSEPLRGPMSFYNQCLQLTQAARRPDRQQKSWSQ
AHR act: human AHR activation | AID 2796 | P35869 | activation, % at 5 µM | AHR-responsive luciferase reporter cells, luminescence | actives 2.5% (n = 320,000); in the data active = activation above about 47%
PLC-beta3 inh: blocks human PLC-beta3 enzyme activity. Purified PLC-beta3, fluorogenic substrate, fluorescence. actives 0.18% (n = 370,000). inhibition, % at 12.2 µM. Q01970. AID 720704; in the data active = inhibition above about 11%
PLCg1 inh: blocks human PLC-gamma1 enzyme activity; purified PLC-gamma1, fluorogenic substrate, fluorescence; actives 0.84% (n = 370,000); AID 720700; P19174; inhibition, % at 12.2 µM; in the data active = inhibition above about 9.5%
CR mimetic SO: yeast age-related superoxide inhibition as caloric restriction mimetic | actives 0.18% (n = 330,000) | superoxide response (% of plate mean), % at 10 µM | S. cerevisiae aged cells, superoxide DHE fluorescence; stronger effect = lower value;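 active = superoxide response under a set limit, about three screen SD below normal, cut at about 65% in these data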;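 also: yeast aged for seven days with compound at 30 °C before DHE staining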
A number is an active result; - = inactive; . = no result shown.

SMILES	HIF act	HGIII-sPLA2 inh	AHR act	PLC-beta3 inh	PLCg1 inh	CR mimetic SO
O=C(c1ccco1)N1CCN(c2ncnc3c2[nH]c2ccc(Cl)cc23)CC1	-	.	81	.	.	-
Cc1cc(C)nc(Nc2nc(C(N)Cc3ccccc3)cs2)n1 (configuration not stated)	.	-	.	-	-	.
C=CCSc1nncn1/N=C/c1ccc(OC)cc1	-	-	58	-	-	-
NS(=O)(=O)c1ccc(CCNS(=O)(=O)c2ccccc2)cc1	-	-	-	-	-	-
Cc1ccc(S(=O)(=O)n2ccc(-c3c(-c4ccc(Cl)cc4)noc3C)n2)cc1	.	-	.	-	-	.
NCCc1nnc(SCC(=O)Nc2ccc(Br)cc2)o1	-	-	-	-	-	-
Cc1ccc(S(=O)(=O)NN=Cc2ccc(N3CCOCC3)cc2)cc1[N+](=O)[O-]	.	-	-	-	-	-
Cn1c(=O)n(Cc2ccccc2)c(=O)c2c1nc1n2CCCN1Cc1ccccc1	-	-	-	-	11	-
N#CCSc1ncccc1-c1nc2ccccc2[nH]1	-	-	73	-	-	-
COc1cc(NC(=O)c2cc3c(=O)n(C)c4ccccc4c3n2C)cc(OC)c1OC	-	-	-	-	-	-
CCC(=O)Nc1ccc(Cl)cc1C(=O)c1ccc[nH]1	.	-	.	-	-	.
Cn1c(SCC(=O)Nc2ccc(F)cc2)nc2c([nH]c3ccccc32)c1=O	-	-	-	-	-	-
CCCCNC(=O)c1ccccc1NC(=O)c1ccc2c(c1)OCO2	-	-	58.1	-	-	-
CC(=O)Nc1ccc(C2NC(=O)CCC2[N+](=O)[O-])cc1 (configuration not stated)	-	-	-	-	-	-
CCN(Cc1cc(=O)n2ccsc2n1)c1cccc2ccccc12	-	-	-	-	-	-
Cc1ccccc1Cn1ccc(NC(=O)CCSc2nc(-c3ccco3)cc(C(F)(F)F)n2)n1	-	-	-	-	-	-
COc1ccc2c(c1)OC[C@H]1[C@H]2N2C(=O)c3ccccc3NC(=O)[C@@]2(C)[C@H]1c1ccccc1	.	39	-	-	-	-
COc1cc(OC)cc(C(=O)Nc2ccc(N3CCN(C(=O)c4cccs4)CC3)cc2)c1	-	-	53	-	-	-
O=C(CNc1cccc(S(=O)(=O)N2CCCC2)c1)Nc1cccc(C(F)(F)F)c1	.	-	-	-	-	-
Brc1ccccc1-n1nnc(-c2cnc3ccccc3c2)n1	-	-	54.1	-	-	-
CCOC(=O)C1=C(COC(=O)/C=C/c2ccc(OC)cc2OC)NC(=O)NC1C (configuration not stated)	-	-	-	-	-	-
O=C(c1ccc(OC2CCN(CCc3ccccc3)CC2)cc1)N1CCCC1	-	-	-	-	-	-
O=C(Nc1cccc(Cl)c1Cl)c1ccc(-c2ccccc2)cc1	-	-	65	-	-	-
Cc1ccc(-c2csc(NC(=O)c3ccccc3F)c2C(=O)O)cc1	-	-	-	-	-	-
O=S(=O)(Nc1c(O)ccc2ccccc12)c1ccccc1	-	-	54	-	-	-
SMILES	HIF act	HGIII-sPLA2 inh	AHR act	PLC-beta3 inh	PLCg1 inh	CR mimetic SO
COc1ccc(NC(=O)C23CC4CC(C2)CC(n2cnc(Br)n2)(C4)C3)cc1Cl	-	-	50.6	-	-	-
COc1ccc(OC)c(CCNC(=O)CN2C(=O)COc3ccc(S(=O)(=O)N4CCOCC4)cc32)c1	-	-	-	-	-	-
COc1ccc(-c2cc3c(=O)n(CC(=O)N4CCN(C)CC4)ncn3n2)cc1	-	-	73	-	-	-
Clc1ccccc1-c1nc(-c2ccccc2)n[nH]1	-	-	66.3	-	-	-
CCN(c1ccccc1)S(=O)(=O)c1cccc(C(=O)N(C)CC(=O)Nc2ccc(F)c(F)c2F)c1	.	-	.	-	-	.
O=C(/C=C/c1ccco1)Nc1cccc(S(=O)(=O)N2CCOCC2)c1	-	-	50.4	-	-	-
O=C(C(=O)N1CCCc2ccccc21)c1c[nH]c2ccccc12	.	-	50	-	-	-
CCCC(=O)Nc1ccc(Cl)c(NC(=S)NC(=O)c2ccco2)c1	-	-	53	-	-	-
COC(=O)c1ccc(NC(=O)c2ccc(NS(=O)(=O)c3cccc4cccnc34)cc2)cc1	-	.	-	.	.	-
O=C(CSc1nnc(-c2ccc(Cl)cc2)n1Cc1ccco1)Nc1ccc(S(=O)(=O)Nc2nccs2)cc1	.	-	.	-	-	.
COc1ccc(C2=NOC(C(=O)Nc3cc(C)on3)C2)cc1 (configuration not stated)	-	-	-	-	-	-
NC(=O)CC1Nc2cccc3cccc(c23)NC1=O (configuration not stated)	-	-	51	-	-	-
Cc1cc(N2CCN(S(=O)(=O)c3ccccc3)CC2)nc2c(C)cccc12	-	-	68	-	-	-
C=CCN(CC#Cc1ccccn1)Cc1ccc(OC)cc1OC	.	-	.	-	-	.
Cc1ccc(NCC(=O)N/N=C\c2cccc(O)c2)cc1	-	-	65.1	-	-	-
CC(C)(C)NC(=O)c1ccccc1NC(=O)c1ccc2c(c1)OCO2	-	-	67.6	-	-	-
CN(Cc1ccco1)C(=O)CN1C(=O)C2(OCCCO2)c2ccccc21	.	-	.	-	-	.
COCC(C)N1C(=O)Cc2c1nc(N)c1c(N)nc(N3CCN(c4ccccc4F)CC3)c(C#N)c21 (configuration not stated)	-	25	-	-	-	-
O=c1c2ccccc2nc2c3ccccc3c(NCCN3CCOCC3)nn12	25.7	-	-	-	-	-
O=[N+]([O-])c1cccc(-c2nc(-c3ccccc3)c(-c3cccs3)[nH]2)c1	-	-	-	-	-	-
O=C(c1cccc(C(F)(F)F)c1)N1CCC2(CC1)NCCc1[nH]cnc12	-	-	-	-	-	-
ONC=Nc1cccc2nonc12	11.8	-	-	-	-	-
CCOc1ccc(CCNC(=O)c2ccc(Oc3ccccc3)cc2)cc1OCC	.	-	.	-	-	.
O=C(Cc1ccccc1[N+](=O)[O-])Nc1ccc2c(c1)OCO2	-	-	61	-	-	-
COc1ccccc1NC(=O)c1ccccc1S(=O)(=O)c1ccccc1[N+](=O)[O-]	-	-	-	-	-	-
SMILES	HIF act	HGIII-sPLA2 inh	AHR act	PLC-beta3 inh	PLCg1 inh	CR mimetic SO
Fc1ccc(-c2csc(/C=C/c3ccc4c(c3)OCO4)n2)cc1	-	-	82	-	-	-
C=C(C)CN(CC)C(=O)CSc1nc2ncc(Cl)cc2[nH]1	-	-	69	-	-	-
CCOc1ccccc1NC(=O)CC1Nc2ccccc2NC1=O (configuration not stated)	-	-	78	-	-	-
NNc1nc(Nc2ccccc2)nc(Nc2ccccc2)n1	-	-	81.4	-	-	-
Cc1cc(C)c2cc(C(=O)Nc3ccc4c(c3)OCO4)[nH]c2c1	-	-	-	-	-	-
CCCc1nc2oc3ccccc3c(=O)c2c(=O)n1-c1ccccc1	-	-	100.5	-	-	-
